# Source: ChEMBL document CHEMBL1961873, “Compounds: GSK PKIS; Assays: Nanosyn kinase panel” (2012)
# Assays:
# [1] = target: Sphingosine kinase 1 (Homo sapiens) (UniProt Q9NYA1); settings: at 1 µM;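 also: mean SPHK1 inhibition value reported from the GSK PKIS kinase panel screen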
# [2] = target: T1, Sphingosine kinase 2 (Homo sapiens) (UniProt Q9NRA0); settings: at 0.1 µM
# T1 sequence (whole entry): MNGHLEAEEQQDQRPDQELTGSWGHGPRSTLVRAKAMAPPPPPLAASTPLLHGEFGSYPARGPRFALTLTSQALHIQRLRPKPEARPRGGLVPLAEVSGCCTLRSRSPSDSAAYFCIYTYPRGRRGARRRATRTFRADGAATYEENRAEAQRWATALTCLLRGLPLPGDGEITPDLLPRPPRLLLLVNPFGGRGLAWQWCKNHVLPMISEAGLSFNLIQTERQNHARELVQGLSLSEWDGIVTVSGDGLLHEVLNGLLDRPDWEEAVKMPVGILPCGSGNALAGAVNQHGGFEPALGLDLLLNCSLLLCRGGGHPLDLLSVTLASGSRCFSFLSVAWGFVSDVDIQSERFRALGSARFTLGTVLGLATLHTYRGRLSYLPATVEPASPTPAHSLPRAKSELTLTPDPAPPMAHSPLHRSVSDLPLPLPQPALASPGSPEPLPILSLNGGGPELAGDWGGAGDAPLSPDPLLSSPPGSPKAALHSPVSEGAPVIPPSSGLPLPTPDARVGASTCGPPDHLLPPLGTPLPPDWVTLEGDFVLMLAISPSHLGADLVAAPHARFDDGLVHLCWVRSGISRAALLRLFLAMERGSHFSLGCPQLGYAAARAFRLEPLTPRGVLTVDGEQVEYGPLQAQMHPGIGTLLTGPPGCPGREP
# [3] = target: T1, Sphingosine kinase 2 (Homo sapiens); settings: at 1 µM
# [4] = target: Casein kinase II subunit alpha (Homo sapiens) (UniProt P68400); settings: at 0.1 µM
# Casein kinase II subunit alpha (Homo sapiens), sequence (P68400 whole entry, looked up): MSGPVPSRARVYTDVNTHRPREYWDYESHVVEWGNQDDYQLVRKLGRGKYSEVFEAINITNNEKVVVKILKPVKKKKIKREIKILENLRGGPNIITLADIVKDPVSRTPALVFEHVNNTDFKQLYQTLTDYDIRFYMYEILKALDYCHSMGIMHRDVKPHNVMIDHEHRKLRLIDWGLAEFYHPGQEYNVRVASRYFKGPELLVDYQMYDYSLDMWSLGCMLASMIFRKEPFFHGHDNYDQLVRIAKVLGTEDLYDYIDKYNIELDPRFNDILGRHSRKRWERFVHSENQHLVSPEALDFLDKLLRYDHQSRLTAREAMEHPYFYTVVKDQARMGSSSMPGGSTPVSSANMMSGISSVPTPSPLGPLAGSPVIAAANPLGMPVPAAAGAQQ
# [5] = target: Casein kinase II subunit alpha (Homo sapiens) (UniProt P68400); settings: at 1 µM
# [6] = target: T2, Inhibitor of nuclear factor kappa-B kinase subunit alpha (Homo sapiens) (UniProt O15111); settings: at 0.1 µM
# T2 sequence (whole entry): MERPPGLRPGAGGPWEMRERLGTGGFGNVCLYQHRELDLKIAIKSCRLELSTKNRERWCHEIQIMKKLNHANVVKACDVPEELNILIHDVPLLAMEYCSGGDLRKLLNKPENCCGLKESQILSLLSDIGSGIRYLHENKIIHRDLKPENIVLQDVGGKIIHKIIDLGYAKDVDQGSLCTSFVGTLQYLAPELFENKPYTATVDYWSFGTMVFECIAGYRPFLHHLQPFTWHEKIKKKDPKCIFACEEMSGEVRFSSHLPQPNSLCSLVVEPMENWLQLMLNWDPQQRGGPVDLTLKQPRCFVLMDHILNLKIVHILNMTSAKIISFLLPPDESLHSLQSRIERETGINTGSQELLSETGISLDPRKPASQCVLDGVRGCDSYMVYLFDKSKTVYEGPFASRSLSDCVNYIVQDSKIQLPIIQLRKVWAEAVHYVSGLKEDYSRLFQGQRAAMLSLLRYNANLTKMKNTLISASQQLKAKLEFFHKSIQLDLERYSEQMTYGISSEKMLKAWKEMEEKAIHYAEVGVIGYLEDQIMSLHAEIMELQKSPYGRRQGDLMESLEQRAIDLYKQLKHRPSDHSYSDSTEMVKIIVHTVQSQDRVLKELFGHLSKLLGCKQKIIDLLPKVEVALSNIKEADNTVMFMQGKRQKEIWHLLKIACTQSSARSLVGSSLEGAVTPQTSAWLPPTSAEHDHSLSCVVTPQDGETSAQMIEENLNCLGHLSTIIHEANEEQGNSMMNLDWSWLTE
# [7] = target: T2, Inhibitor of nuclear factor kappa-B kinase subunit alpha (Homo sapiens); settings: at 1 µM
# [8] = target: T3, Inhibitor of nuclear factor kappa-B kinase subunit beta (Homo sapiens) (UniProt O14920); settings: at 0.1 µM
# T3 sequence (whole entry): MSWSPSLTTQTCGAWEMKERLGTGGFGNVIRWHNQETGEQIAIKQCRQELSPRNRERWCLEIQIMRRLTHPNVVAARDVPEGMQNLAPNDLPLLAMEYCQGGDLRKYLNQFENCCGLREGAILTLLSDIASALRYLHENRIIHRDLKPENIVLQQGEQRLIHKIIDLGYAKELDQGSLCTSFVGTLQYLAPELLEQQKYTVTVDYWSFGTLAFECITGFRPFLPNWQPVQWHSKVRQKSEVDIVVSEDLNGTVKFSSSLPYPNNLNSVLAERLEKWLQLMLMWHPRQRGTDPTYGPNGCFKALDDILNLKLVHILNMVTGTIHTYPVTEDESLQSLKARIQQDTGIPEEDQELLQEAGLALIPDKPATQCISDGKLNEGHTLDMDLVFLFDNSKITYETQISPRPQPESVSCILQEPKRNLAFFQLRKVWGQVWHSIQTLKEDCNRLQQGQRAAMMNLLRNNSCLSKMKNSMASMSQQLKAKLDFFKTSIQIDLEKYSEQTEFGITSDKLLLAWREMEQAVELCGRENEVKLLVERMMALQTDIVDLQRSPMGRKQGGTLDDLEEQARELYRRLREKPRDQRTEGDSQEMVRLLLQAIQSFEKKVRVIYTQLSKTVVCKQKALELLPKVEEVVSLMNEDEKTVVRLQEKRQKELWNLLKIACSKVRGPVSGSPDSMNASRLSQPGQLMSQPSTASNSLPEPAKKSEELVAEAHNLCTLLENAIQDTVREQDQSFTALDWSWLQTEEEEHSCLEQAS
# [9] = target: T3, Inhibitor of nuclear factor kappa-B kinase subunit beta (Homo sapiens); settings: at 1 µM
# [10] = target: T4, Inhibitor of nuclear factor kappa-B kinase subunit epsilon (Homo sapiens) (UniProt Q14164); settings: at 0.1 µM
# T4 sequence (whole entry): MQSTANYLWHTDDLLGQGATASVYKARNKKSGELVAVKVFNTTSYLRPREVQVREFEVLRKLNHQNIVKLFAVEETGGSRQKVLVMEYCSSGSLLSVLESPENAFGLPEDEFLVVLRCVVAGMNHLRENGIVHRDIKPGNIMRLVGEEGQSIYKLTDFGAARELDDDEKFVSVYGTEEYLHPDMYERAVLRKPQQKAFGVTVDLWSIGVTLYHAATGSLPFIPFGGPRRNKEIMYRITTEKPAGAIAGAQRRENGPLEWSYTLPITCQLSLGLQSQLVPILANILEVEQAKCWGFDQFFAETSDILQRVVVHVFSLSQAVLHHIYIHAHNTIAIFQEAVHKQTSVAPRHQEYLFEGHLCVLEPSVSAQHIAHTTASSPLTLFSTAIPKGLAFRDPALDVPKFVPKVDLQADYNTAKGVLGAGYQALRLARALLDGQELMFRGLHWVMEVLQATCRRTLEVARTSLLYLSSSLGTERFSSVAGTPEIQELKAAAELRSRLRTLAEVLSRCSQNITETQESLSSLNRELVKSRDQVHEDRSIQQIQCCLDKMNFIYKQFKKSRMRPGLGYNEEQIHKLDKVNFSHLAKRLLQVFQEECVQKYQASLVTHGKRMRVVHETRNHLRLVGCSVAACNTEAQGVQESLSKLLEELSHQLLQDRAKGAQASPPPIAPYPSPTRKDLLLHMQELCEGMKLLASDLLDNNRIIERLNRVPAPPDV
# [11] = target: T4, Inhibitor of nuclear factor kappa-B kinase subunit epsilon (Homo sapiens); settings: at 1 µM
# [12] = target: T5, Serine/threonine-protein kinase Nek1 (Homo sapiens) (UniProt Q96PY6); settings: at 0.1 µM
# T5 sequence (whole entry): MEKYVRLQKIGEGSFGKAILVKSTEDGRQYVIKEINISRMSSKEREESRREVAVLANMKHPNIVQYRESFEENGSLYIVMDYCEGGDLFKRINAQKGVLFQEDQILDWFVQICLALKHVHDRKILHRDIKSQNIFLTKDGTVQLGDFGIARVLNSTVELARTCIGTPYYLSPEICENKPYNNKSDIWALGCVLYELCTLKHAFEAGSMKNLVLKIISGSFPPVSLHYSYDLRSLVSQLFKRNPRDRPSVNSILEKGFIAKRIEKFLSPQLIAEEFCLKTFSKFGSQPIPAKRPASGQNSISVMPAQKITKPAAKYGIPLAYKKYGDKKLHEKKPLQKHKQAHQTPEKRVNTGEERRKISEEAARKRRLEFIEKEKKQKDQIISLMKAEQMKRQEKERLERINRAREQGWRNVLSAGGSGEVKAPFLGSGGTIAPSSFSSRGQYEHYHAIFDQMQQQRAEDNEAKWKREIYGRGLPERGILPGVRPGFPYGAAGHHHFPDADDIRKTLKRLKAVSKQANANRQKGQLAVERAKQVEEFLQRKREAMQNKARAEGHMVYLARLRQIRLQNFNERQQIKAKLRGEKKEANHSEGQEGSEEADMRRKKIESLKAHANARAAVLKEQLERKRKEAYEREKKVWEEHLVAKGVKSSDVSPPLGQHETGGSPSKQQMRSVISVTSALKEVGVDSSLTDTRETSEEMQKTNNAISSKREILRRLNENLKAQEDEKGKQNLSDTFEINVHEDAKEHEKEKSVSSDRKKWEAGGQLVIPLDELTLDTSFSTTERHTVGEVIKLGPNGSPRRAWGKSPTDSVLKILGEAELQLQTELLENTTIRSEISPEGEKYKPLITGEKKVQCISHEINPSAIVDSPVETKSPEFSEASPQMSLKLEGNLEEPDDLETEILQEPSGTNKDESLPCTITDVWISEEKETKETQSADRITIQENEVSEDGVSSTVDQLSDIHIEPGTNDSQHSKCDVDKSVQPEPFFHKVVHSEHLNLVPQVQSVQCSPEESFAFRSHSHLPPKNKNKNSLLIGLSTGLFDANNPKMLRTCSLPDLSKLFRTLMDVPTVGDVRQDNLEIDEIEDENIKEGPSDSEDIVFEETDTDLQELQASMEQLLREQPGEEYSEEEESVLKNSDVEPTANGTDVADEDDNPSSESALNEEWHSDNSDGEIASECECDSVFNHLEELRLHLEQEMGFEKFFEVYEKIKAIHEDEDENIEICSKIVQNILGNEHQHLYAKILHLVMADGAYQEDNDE
# [13] = target: T5, Serine/threonine-protein kinase Nek1 (Homo sapiens); settings: at 1 µM
# [14] = target: T6, Serine/threonine-protein kinase Nek2 (Homo sapiens) (UniProt P51955); settings: at 0.1 µM
# T6 sequence (whole entry): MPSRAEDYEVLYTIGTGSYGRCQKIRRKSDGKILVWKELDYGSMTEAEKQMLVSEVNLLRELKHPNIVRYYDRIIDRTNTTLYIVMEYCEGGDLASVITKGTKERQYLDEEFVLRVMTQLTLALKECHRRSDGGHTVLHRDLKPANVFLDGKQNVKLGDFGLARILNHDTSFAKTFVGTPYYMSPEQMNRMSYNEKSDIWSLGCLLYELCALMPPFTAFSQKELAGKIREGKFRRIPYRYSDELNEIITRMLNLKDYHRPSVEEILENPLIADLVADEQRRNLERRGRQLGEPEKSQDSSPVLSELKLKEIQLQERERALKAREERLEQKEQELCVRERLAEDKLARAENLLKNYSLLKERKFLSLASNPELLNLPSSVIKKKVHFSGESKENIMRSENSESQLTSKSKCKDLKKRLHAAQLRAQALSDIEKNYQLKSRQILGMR
# [15] = target: T6, Serine/threonine-protein kinase Nek2 (Homo sapiens); settings: at 1 µM
# [16] = target: Serine/threonine-protein kinase Nek6 (Homo sapiens) (UniProt Q9HC98); settings: at 0.1 µM
# Serine/threonine-protein kinase Nek6 (Homo sapiens), sequence (Q9HC98 whole entry): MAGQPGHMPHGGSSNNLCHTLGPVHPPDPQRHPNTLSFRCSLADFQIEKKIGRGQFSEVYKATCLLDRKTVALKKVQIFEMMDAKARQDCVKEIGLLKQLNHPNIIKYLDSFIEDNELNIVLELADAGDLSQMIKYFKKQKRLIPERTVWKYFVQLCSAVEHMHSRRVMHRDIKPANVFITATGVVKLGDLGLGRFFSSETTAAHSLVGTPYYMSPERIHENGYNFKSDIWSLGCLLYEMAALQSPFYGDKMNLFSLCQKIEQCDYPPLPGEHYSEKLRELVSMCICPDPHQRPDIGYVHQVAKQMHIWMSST
# [17] = target: Serine/threonine-protein kinase Nek6 (Homo sapiens) (UniProt Q9HC98); settings: at 1 µM
# [18] = target: Serine/threonine-protein kinase Nek7 (Homo sapiens) (UniProt Q8TDX7); settings: at 0.1 µM
# Serine/threonine-protein kinase Nek7 (Homo sapiens), sequence (Q8TDX7 whole entry, looked up): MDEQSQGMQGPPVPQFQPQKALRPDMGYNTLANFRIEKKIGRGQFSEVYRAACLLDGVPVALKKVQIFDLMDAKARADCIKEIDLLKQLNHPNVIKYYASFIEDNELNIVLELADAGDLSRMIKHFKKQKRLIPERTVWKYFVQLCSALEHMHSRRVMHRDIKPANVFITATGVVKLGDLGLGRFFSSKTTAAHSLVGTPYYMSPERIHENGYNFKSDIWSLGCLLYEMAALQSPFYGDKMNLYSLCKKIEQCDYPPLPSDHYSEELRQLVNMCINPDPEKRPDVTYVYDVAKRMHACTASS
# [19] = target: Serine/threonine-protein kinase Nek7 (Homo sapiens) (UniProt Q8TDX7); settings: at 1 µM
# [20] = target: T7, Serine/threonine-protein kinase Nek9 (Homo sapiens) (UniProt Q8TD19); settings: at 0.1 µM;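 also: reported value is the mean percent inhibition of NEK9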
# T7 sequence (whole entry): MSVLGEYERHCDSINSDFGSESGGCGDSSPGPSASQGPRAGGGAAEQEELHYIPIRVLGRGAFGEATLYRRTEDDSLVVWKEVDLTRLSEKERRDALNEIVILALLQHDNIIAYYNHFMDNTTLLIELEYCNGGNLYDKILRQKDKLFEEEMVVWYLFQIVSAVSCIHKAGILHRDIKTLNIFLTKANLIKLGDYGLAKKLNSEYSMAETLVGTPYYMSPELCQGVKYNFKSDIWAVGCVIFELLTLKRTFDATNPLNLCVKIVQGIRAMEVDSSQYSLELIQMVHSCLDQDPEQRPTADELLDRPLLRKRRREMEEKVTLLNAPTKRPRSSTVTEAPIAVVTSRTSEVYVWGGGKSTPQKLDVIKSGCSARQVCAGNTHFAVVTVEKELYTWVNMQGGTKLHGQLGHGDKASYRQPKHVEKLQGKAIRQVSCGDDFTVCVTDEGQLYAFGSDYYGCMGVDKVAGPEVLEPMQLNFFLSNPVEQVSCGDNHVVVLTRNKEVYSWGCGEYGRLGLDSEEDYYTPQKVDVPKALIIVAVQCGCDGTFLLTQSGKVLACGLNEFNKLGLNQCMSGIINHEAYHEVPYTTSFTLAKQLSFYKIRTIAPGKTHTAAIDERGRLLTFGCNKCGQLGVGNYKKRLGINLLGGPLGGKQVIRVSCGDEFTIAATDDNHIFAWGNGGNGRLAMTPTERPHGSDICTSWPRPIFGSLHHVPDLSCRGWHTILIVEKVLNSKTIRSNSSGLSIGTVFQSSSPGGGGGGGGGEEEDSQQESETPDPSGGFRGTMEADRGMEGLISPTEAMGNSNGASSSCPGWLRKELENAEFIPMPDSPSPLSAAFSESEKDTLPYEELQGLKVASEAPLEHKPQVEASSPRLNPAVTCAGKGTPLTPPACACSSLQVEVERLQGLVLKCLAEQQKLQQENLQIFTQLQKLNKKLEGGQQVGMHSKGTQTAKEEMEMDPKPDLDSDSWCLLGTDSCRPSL
# Sphingosine kinase 1 (Homo sapiens), sequence (Q9NYA1 whole entry): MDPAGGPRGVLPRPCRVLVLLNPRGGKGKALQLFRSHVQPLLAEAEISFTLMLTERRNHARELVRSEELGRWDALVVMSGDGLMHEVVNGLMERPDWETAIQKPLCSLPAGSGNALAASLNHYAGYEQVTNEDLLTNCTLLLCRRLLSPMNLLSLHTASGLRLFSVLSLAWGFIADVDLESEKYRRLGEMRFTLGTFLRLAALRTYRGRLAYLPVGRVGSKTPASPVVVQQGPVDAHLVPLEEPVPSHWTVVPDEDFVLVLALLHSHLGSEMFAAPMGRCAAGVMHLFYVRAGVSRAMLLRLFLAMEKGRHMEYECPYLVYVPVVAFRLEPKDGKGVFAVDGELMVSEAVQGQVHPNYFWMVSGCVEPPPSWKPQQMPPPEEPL
Compound,inhibition [1] [%],inhibition [2] [%],inhibition [3] [%],inhibition [4] [%],inhibition [5] [%],inhibition [6] [%],inhibition [7] [%],inhibition [8] [%],inhibition [9] [%],inhibition [10] [%],inhibition [11] [%],inhibition [12] [%],inhibition [13] [%],inhibition [14] [%],inhibition [15] [%],inhibition [16] [%],inhibition [17] [%],inhibition [18] [%],inhibition [19] [%],inhibition [20] [%]
COc1cc(C=NNc2ncnc3c2cnn3-c2ccccc2)ccc1O,-3.84,-0.52,-2.55,9.38,41.6,10.6,-1.27,3.33,-0.52,3.38,8.67,3.59,15.8,2.6,3.58,1.23,-0.37,3.01,5.26,3.36
CCn1c(-c2nonc2N)nc2cncc(C(=O)N3CCNCC3)c21,-1.31,2.81,0.77,4.04,2.82,1.05,5.47,6.46,8.59,12.2,7.71,4.64,3.76,3.46,5.88,1.92,3.67,2.41,10.8,6
O=C1NC(=O)C(c2cccc(Cl)c2)=C1Nc1ccc(O)c(Cl)c1,-1.72,-1.48,-0.07,-2.69,-1.28,0.7,0.73,-0.95,-3.39,-0.3,0.33,0.25,0.17,1.39,1.51,-0.33,-3.08,1.78,1.51,1.58
